Experiment [1] is described as follows: Viability qHTS for spleen associated tyrosine kinase inhibitor (SYKi) naive MV4-11 cells (AID 1963823). Also: nearly all actives have a fitted effect of over 40% in size. A digest of the protocol:
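Seeding of 500 SYKi-naive MV4-11 cells per well onto pre-dispensed compounds preceded a 72 hr incubation at 37 C. Luminescent CellTiter-Glo signal, read after 10 min at room temperature, reflected viable cells.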

The nature of experiment [2]: Viability qHTS for spleen associated tyrosine kinase inhibitor (SYKi) drug resistant MV4-11 cells (AID 1963824). Also: nearly all actives have a fitted effect of over 35% in size. A digest of the protocol: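 SYK inhibitor-resistant MV4-11 AML cells, 500 per well, added to predispensed compounds and incubated 72 hr at 37 C, 5% CO2. Viability measured by CellTiter-Glo luminescence after 10 min at room temperature.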
A general note: In qHTS, concentration-response curves come from the screen itself.

Experiment [3] in a line: Quantitative highthroughput screen to assess conditional lethalithy of P12 Ichikawa cells grown in Human Plasma-Like Medium with dialyzed fetal bovine serum (HPLM+ds) (AID 1963879). Also: nearly all actives have a fitted effect of over 35% in size. As to Viability: series mostly up to about 46 µM. To be noted: Potency: viability. A digest of the protocol:
(§1)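 Each medium arm—HPLM with 10% dialyzed FBS, or RPMI1640 with 5 mM glucose and 10% untreated or dialyzed FBS—was screened against an 11-point, 3-fold compound titration for 48 h at 37 °C, with CellTiter-Glo luminescence as endpoint.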

The nature of experiment [4]: Quantitative highthroughput screen to assess conditional lethalithy of SEM cells grown in RPMI1640 with unreated serum (RPMI+s) (AID 1963883). Also: nearly all actives have a fitted effect of over 35% in size.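 As to Viability: 100% = DMSO wells and 0% = empty wells without cells.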 A digest of the protocol:
as §1

The nature of experiment [5]: Cellular viability qHTS for adrenocortical cancer (ACC) cell line SW-13 (AID 1963989). Also: nearly all actives have a fitted effect of over 65% in size.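 As to activity (max response): cells grown in serum-free medium with ITS supplement; % is scaled to controls: 0 for no effect and ±100 for the full control effect.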 The settings on record: SW-13 ACC cells viability, CellTiter-Glo, 48 h; activity (max response): hits give low values. A digest of the protocol:
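SW-13 cells in ITS-supplemented serum-free DMEM were plated overnight, then exposed for 48 h at 37C to compound titrations (up to 46 uM final). Viability was read by CellTiter-Glo luminescence; four-parameter logistic fits gave IC50 and efficacy.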

The nature of experiment [6]: Quantitative highthroughput screen to assess conditional lethalithy of P12 Ichikawa cells grown in RPMI1640 with untreated serum (RPMI+s) (AID 1963881). Also: nearly all actives have a fitted effect of over 35% in size.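 As to Viability: series mostly up to about 46 µM; 100% = DMSO wells and 0% = empty wells without cells.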 To be noted: Potency: viability. The method, boiled down: as §1
Experiment [7] in a line: Cellular viability qHTS for adrenocortical cancer (ACC) cell line NCI-H295R (AID 1963990). Also: nearly all actives have a fitted effect of over 60% in size. A digest of the protocol:
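Luminescent ATP read-out (CellTiter-Glo, 20 min RT) after 48 h drug exposure of NCI-H295R cells; a titration up to 46 uM final. Data normalized to doxorubicin (100% inhibition) and DMSO (0%); 4-parameter fit gives IC50, max response.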

Experiment [8] in a line: Quantitative highthroughput screen to assess conditional lethalithy of SEM cells grown in Human Plasma-Like Medium with dialyzed fetal bovine serum (HPLM+ds) (AID 1963882). Also: nearly all actives have a fitted effect of over 35% in size. As to Viability: series mostly up to about 46 µM. A digest of the protocol:
as §1

Experiment [9] in a line: Quantitative highthroughput screen to assess conditional lethalithy of SEM cells grown in RPMI1640 with dialyzed fetal bovine serum (RPMI+ds) (AID 1963884). Also: nearly all actives have a fitted effect of over 35% in size.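 As to Viability: series mostly up to about 46 µM; 100% = DMSO control wells and 0% = empty wells without cells.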 The method, boiled down: as §1
Experiment [10] is described as follows: Quantitative highthroughput screen to assess conditional lethalithy of P12 Ichikawa cells grown in RPMI1640 with dialyzed fetal bovine serum (RPMI+ds) (AID 1963880). Also: nearly all actives have a fitted effect of over 35% in size.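 As to Viability: 100% = DMSO wells and 0% = empty wells on each plate.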 To be noted: Potency: P12-Ichikawa viability. The method, boiled down: as §1

Several values for one entry are separate records, joined by “and”; a condition that tells them apart may be missing. Equal entries are not always repeated. Inconclusive results are not listed. A number with no mark means an inactive call. Activity calls are given as the source filed them. Calls follow the shape of the dose curve; as a rule, active = well fitted curve in the direction sought with a large enough effect; inconclusive = small, poorly fitted or top-dose-only effect, or another doubt; inactive = no such curve, though single readings can be large; an effect the other way counts as inactive or inconclusive.
Potency is read from the fitted curve at half-maximal effect.

As for `CN(CC(=O)N(Cc1ccc(C2CCCCC2)cc1)c1ccc(C(=O)O)c(O)c1)S(=O)(=O)c1c(F)c(F)c(F)c(F)c1F`, the Potency in experiment [1] was 4.17 µM (active); in experiment [2], 2.63 µM (active); in experiment [3] it was 20.9 µM (active); in [4] it was 16.6 µM (active). For the same compound, in experiment [5], the activity (max response) is -5.17%.

For the compound `Cc1cc(C(C)(C)C)c(O)c(C)c1CC1=NCCN1`, the Potency entry in experiment [1], in experiment [2] and in experiment [7] was “inactive” each time. For the same compound, the Potency in experiment [3] was 8.33 µM (active); in experiment [6] it was 10.5 µM (active). In experiment [5], the activity (max response) was -5.66% and -4.23%.

In the case of `NC(=NCCCCCCN=C(N)N=C(N)Nc1ccc(Cl)cc1)N=C(N)Nc1ccc(Cl)cc1`, the Potency is 2.35 µM (active) in experiment [1]; 2.63 µM (active) in experiment [2]; 20.9 µM (active) in [6]; 3.98 µM (active) in [5]; 17.8 µM (active) in experiment [7]. Moreover, the Potency entry in experiment [3] was “inactive”.

With `Nc1ncnc2c1nc(Cl)n2[C@@H]1O[C@H](CO)[C@@H](O)[C@@H]1O`, the Potency in experiment [1] is 2.35 µM (active); in experiment [2], 2.95 µM (active); in [8], 11.8 µM (active); in experiment [4], 14.8 µM (active); in experiment [9], 8.33 µM (active).

As for `CC(=O)Nc1nc(C)c(-c2ccc(Cl)c(S(=O)(=O)NCCO)c2)s1`, the Potency in experiment [1] was 0.82 µM (active); in experiment [2] it was 0.92 µM (active); in experiment [8], 4.18 µM (active); in experiment [4], 2.64 µM (active); in [9], 1.66 µM (active); in experiment [5], 17.8 µM (active).

Consider `CN1CCc2c(c3ccccc3n2Cc2ccc(C(=O)NO)cc2)C1`, for which the Potency is 26.3 µM (active) in experiment [1]; 14.8 µM (active) in experiment [2]; 13.2 µM (active) in experiment [6]; 11.8 µM (active) in experiment [8]; 28.2 µM (active) in experiment [7]. Also, in experiment [10], the Potency result was “inactive”.

For the compound `CCn1cc(-c2ccnc3[nH]c(-c4cccc(CN(C)C)c4)cc23)c(-c2ccc(NC(=O)N(C)C)cc2)n1`, the Potency in [1] was 103 nM (active) and 83.3 nM (active); in experiment [2], 282 nM (active) and 235 nM (active); in [10] it was 0.0833 µM (active); in experiment [6], 0.0833 µM (active); in experiment [8], 0.0743 µM (active); in experiment [4], 0.0469 µM (active). Also, the values for the Potency in experiment [9], in [5] and in [7] were 0.059 µM (active), 17.8 µM (active) and 12.6 µM (active), respectively.

On to `CN(C)CC[C@H](CSc1ccccc1)Nc1ccc(S(=O)(=O)NC(=O)c2ccc(N3CCN(Cc4ccccc4-c4ccc(Cl)cc4)CC3)cc2)cc1[N+](=O)[O-]`, for which the Potency in experiment [1] was 0.148 µM (active); in [2] it was 0.0332 µM (active); in [10], 2.35 µM (active); in [6], 2.64 µM (active); in [4] it was 0.0935 µM (active); in experiment [9], 0.0469 µM (active). For the same compound, in experiment [7], the Potency was 22.4 µM (active).

In the case of `CC(C)C[C@H](NC(=O)c1cc2ccccc2s1)C(=O)N1CCN(C(=O)[C@H](CO)NS(=O)(=O)c2ccc(Cl)cc2Cl)CC1`, the values for the Potency in experiment [1], in experiment [2] and in [7] were 20.9 µM (active), 16.6 µM (active) and 25.1 µM (active), respectively. Further, the Potency entry in [3] and in experiment [6] was “inactive” in each case.

For the compound `Cc1c(NC(=O)OC[C@@H]2COCCN2)cn2ncnc(Nc3ccc4c(cnn4Cc4cccc(F)c4)c3)c12`, the Potency in [1] was 10.3 µM (active) and 13.2 µM (active); in experiment [2], 8.2 µM (active) and 11.8 µM (active); in experiment [8], 9.35 µM (active); in experiment [4] it was 9.35 µM (active); in experiment [9], 10.5 µM (active); in experiment [5], 15.8 µM (active). Also, the Potency in [7] is 31.6 µM (active).

Take `O=C(Nc1ccc([N+](=O)[O-])cc1Cl)c1cc(Cl)ccc1O`: the Potency in experiment [1] is 920 nM (active) and 934 nM (active); in experiment [2], 1.16 µM (active) and 742 nM (active); in [10], 2.96 µM (active); in [6], 2.35 µM (active); in [4], 1.18 µM (active); in experiment [5], 142 nM (active) and 447 nM (active). For the same compound, the Potency in experiment [7] was 224 nM (active) and 1 µM (active).

On to `CN(C)c1nc(Cc2ccc(NC(=O)c3ccc4ccccc4c3)cc2)nc(Cl)c1CC(=O)O`, for which the Potency entry in experiment [1], in experiment [2], in [8], in experiment [4] and in experiment [9] was “inactive” throughout. The Potency was 5.26 µM (active) in experiment [10] and 2.96 µM (active) in [6].

Consider `Oc1cc(-c2nc(-c3ccccc3)[nH]c2-c2ccncc2)ccc1Cl`, for which the Potency was 6.51 µM (active) in experiment [1]; 5.9 µM (active) and 3.66 µM (active) in [2]; 16.6 µM (active) in experiment [3]; 17.8 µM (active) in [5]; 28.2 µM (active) in [7]. In addition, the Potency result in experiment [8] is “inactive”.

For the compound `Cn1c2ccccc2c2c3c(c4c5ccccc5n(CCC#N)c4c21)CNC3=O`, the Potency in experiment [1] is 0.0651 µM (active); in experiment [2] it was 0.259 µM (active); in [8], 0.372 µM (active); in experiment [4] it was 0.526 µM (active); in [9], 0.418 µM (active); in [7], 3.55 µM (active).

As for `NC(=O)Nc1sc(-c2ccc(F)cc2)cc1C(N)=O`, the Potency was 1.86 µM (active) in experiment [1]; 3.32 µM (active) in experiment [2]; 16.6 µM (active) in [8]; 1.32 µM (active) in experiment [4]; 14.8 µM (active) in experiment [9]. For the same compound, in experiment [5], the activity (max response) was -22.4%.

With `CCN1CCC(n2cc(CNc3cc(Cl)c4ncc(C#N)c(Nc5ccc(F)c(Cl)c5)c4c3)nn2)CC1`, the Potency in experiment [1] is 13 µM (active); in experiment [2], 11.6 µM (active); in [3], 4.18 µM (active); in [6] it was 18.7 µM (active); in [8], 18.7 µM (active); in experiment [4], 3.32 µM (active). Besides, the Potency in experiment [9] is 13.2 µM (active); in [7] it was 31.6 µM (active).

For the origin of these results see PubChem BioAssay (NCATS).
